# Active and inactive are the calls of the source.
# Columns and labels:
# [1] = small molecules captured by biotinylated probe aFSTL3 – biochemical, small-molecule microarray, fluorescence 635/667, stem cell growth factor project, primary screen (AID 1064); details: higher = more signal;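 further: measures binding of the biotinylated anti-FSTL3 antibody to printed compounds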
# [2] = binders from COS7 lysate, DM2A8 probe, primary screen, torsin A project, cell lysate, small-molecule microarray, fluorescence 635/667 (AID 1065); details: higher = more signal, COS7 lysate expressing mutant human TOR1A
# [3] = small molecules captured by biotinylated probe aFGF2 – biochemical, small-molecule microarray, fluorescence 635/667, stem cell growth factor project, primary screen (AID 1067); details: higher = more signal;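 further: measures binding of biotinylated aFGF2 protein to printed compounds on slides; z-score merges feature fluorescence and signal-to-noise across triplicate slides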
# [4] = small molecules captured by biotinylated probe aFGF10 – biochemical, small-molecule microarray, fluorescence 635/667, stem cell growth factor project, primary screen (AID 1071); details: higher = more signal;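 further: score merges 667 nm spot intensity and signal to noise from triplicate slides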
# [5] = biological target: Neurogenic locus notch homolog protein 2 (Homo sapiens) (UniProt Q04721); experiment: small molecules binding Notch2 protein – biochemical, small-molecule microarray, 635 nm fluorescence, stem cell growth factors, primary screen (AID 1073); details: higher = more signal
# [6] = biological target: Pro-neuregulin-1, membrane-bound isoform (Homo sapiens) (UniProt Q02297); experiment: small molecules binding neuregulin-1 protein – biochemical, small-molecule microarray, fluorescence 635/667, psychiatric disease protein project, primary screen (AID 1075); details: NRG1 binding, 635 nm fluorescence, higher = more signal;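 further: score combines 667 nm spot fluorescence with signal to noise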
# [7] = tested on: Neuregulin-1 EGF-like domain; experiment: small molecules binding NRG1 EGF domain – biochemical, small-molecule microarray, 635 nm fluorescence, primary screen (AID 1081); details: higher = more signal;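 further: binding of the protein to compounds printed on small-molecule microarray slides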
# [8] = FRG1 expression reporter modulators in myotubes – cell-based, C2C12 myotubes, firefly/Renilla luciferase, luminescence, FRG1 inhibition for FSHD, primary screen (AID 1084); details: FRG1 promoter luciferase, higher = more signal, called active from +8 up or from −8 down
# [9] = small molecules captured by biotinylated probe aFST – biochemical, small-molecule microarray, fluorescence 635/667, stem cell growth factor project, primary screen (AID 1086); details: higher = more signal;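 further: score merges 667 nm fluorescence with signal-to-noise of each printed compound spot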
# [10] = binders of probe aHhip on microarray, primary screen, stem cell growth factor project, biochemical, small-molecule microarray, fluorescence 635/667 (AID 1087); details: higher = more signal;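 further: score merges spot fluorescence at 667nm with spot signal to noise ratio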
# [11] = tested on: PRMT1 (protein arginine N-methyltransferase 1); experiment: small molecules binding arginine methyltransferase PRMT1 – biochemical, small-molecule microarray, 635 nm fluorescence, primary screen (AID 1088); details: higher = more signal;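 further: binding of Prmt1 protein to compounds spotted on small-molecule microarray slides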
# [12] = growth effects on S. cerevisiae YJM789 – YJM789 clinical isolate, OD600, 24 h, basal, primary screen (AID 1089); details: higher = more signal, called active from +8 up or from −8 down;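 further: growth of clinical yeast isolate S. cerevisiae YJM 789 seeded 1000 cells per well; test concentration not given here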
# [13] = S. pombe growth modifiers, basal conditions – strain 972, OD600, 24 h, no modulator, primary screen (AID 1090);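 further: basal condition with compound alone and no growth modifier present; test concentration not given here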; details: S. pombe 972 growth, higher = more signal, called active from +8 up or from −8 down
# [14] = budding yeast growth modifiers under rapamycin – strain BY4716, OD600, 96 h, primary screen (AID 1091); further: test concentration not given here; details: S. cerevisiae BY4716 + rapamycin, higher = more signal, called active from +8 up or from −8 down
# [15] = biological target: Torsin-1A-interacting protein 2 (Homo sapiens) (UniProt Q8NFQ8); experiment: small molecules binding lysate-expressed LULL1 – cell lysate, human LULL1 lysate, 635/667 nm fluorescence, primary screen (AID 1092); details: small-molecule microarray, hLULL1 lysate binding, 635 nm fluorescence; higher = more signal;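 further: probe is lysate of COS7 cells overexpressing human LULL1; score merges per-feature 667 nm fluorescence with signal-to-noise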
# [16] = optical density change of DRC41 E. coli – strain DRC41, OD650, 24 h, E. coli filamentation project, primary screen (AID 1093);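 further: MC1000 strain lacking acrAB efflux and sulA so SOS filamentation is blocked; test concentration not given here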; details: E. coli DRC41 growth, higher = more signal, called active from +8 up or from −8 down
# [17] = probe aLefty2 binding to arrayed compounds – biochemical, biotinylated probe, 635/667 nm fluorescence, primary screen (AID 1094); details: small-molecule microarray, higher = more signal;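 further: score merges spot fluorescence near 667 nm with spot signal-to-noise ratio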
# [18] = tested on: Noggin (protein binding on small-molecule microarray); experiment: small molecules binding Noggin protein – biochemical, 635/667 nm fluorescence, primary screen (AID 1095); details: 635 nm fluorescence, higher = more signal;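 further: score merges 667 nm feature fluorescence with signal to noise over triplicate slides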
# [19] = biological target: Neurogenic locus notch homolog protein 3 (Homo sapiens) (UniProt Q9UM47); experiment: small molecules binding NOTCH3 protein – biochemical, 635/667 nm fluorescence, primary screen (AID 1096); details: small-molecule microarray, 635 nm fluorescence, higher = more signal
# [20] = probe aEGFR binding to arrayed compounds – biochemical, biotinylated probe, 635/667 nm fluorescence, primary screen (AID 1097); details: small-molecule microarray, higher = more signal;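 further: probe is a biotinylated anti-EGFR antibody binding compounds printed on slides; score combines fluorescence near 667 nm and signal to noise of each spot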
# Chain of Pro-neuregulin-1, membrane-bound isoform (Homo sapiens) (Q02297 whole entry, looked up, the tested form may be a part, canonical isoform): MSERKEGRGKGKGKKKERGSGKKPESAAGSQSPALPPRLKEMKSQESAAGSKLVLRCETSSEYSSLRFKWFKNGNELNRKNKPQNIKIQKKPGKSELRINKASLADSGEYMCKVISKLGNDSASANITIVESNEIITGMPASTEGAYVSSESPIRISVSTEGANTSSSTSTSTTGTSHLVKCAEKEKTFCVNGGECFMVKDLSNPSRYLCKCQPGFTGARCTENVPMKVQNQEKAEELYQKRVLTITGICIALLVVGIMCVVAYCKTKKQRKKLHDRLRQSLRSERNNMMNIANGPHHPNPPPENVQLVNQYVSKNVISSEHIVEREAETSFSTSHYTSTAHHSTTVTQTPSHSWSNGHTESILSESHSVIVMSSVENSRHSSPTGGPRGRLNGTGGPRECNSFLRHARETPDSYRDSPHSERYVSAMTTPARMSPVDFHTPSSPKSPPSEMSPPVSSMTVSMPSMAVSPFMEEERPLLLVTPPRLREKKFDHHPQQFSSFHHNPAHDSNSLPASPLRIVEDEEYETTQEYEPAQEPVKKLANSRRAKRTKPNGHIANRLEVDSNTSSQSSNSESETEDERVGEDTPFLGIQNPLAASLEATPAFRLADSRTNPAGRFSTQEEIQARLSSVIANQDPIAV
# Chain of Torsin-1A-interacting protein 2 (Homo sapiens) (Q8NFQ8 whole entry, looked up): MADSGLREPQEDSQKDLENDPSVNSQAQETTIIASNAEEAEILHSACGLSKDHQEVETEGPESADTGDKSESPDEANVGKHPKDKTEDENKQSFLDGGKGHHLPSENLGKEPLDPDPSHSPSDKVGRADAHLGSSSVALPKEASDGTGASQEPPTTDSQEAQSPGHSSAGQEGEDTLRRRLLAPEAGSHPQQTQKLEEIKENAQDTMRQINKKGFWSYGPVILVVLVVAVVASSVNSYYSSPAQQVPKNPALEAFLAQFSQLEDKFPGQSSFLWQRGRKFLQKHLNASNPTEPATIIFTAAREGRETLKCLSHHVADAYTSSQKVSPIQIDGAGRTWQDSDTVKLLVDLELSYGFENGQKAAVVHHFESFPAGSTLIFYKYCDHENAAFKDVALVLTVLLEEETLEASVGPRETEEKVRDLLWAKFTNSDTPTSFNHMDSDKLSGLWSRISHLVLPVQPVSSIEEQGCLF
# Chain of Neurogenic locus notch homolog protein 2 (Homo sapiens) (Q04721 whole entry, looked up, canonical isoform): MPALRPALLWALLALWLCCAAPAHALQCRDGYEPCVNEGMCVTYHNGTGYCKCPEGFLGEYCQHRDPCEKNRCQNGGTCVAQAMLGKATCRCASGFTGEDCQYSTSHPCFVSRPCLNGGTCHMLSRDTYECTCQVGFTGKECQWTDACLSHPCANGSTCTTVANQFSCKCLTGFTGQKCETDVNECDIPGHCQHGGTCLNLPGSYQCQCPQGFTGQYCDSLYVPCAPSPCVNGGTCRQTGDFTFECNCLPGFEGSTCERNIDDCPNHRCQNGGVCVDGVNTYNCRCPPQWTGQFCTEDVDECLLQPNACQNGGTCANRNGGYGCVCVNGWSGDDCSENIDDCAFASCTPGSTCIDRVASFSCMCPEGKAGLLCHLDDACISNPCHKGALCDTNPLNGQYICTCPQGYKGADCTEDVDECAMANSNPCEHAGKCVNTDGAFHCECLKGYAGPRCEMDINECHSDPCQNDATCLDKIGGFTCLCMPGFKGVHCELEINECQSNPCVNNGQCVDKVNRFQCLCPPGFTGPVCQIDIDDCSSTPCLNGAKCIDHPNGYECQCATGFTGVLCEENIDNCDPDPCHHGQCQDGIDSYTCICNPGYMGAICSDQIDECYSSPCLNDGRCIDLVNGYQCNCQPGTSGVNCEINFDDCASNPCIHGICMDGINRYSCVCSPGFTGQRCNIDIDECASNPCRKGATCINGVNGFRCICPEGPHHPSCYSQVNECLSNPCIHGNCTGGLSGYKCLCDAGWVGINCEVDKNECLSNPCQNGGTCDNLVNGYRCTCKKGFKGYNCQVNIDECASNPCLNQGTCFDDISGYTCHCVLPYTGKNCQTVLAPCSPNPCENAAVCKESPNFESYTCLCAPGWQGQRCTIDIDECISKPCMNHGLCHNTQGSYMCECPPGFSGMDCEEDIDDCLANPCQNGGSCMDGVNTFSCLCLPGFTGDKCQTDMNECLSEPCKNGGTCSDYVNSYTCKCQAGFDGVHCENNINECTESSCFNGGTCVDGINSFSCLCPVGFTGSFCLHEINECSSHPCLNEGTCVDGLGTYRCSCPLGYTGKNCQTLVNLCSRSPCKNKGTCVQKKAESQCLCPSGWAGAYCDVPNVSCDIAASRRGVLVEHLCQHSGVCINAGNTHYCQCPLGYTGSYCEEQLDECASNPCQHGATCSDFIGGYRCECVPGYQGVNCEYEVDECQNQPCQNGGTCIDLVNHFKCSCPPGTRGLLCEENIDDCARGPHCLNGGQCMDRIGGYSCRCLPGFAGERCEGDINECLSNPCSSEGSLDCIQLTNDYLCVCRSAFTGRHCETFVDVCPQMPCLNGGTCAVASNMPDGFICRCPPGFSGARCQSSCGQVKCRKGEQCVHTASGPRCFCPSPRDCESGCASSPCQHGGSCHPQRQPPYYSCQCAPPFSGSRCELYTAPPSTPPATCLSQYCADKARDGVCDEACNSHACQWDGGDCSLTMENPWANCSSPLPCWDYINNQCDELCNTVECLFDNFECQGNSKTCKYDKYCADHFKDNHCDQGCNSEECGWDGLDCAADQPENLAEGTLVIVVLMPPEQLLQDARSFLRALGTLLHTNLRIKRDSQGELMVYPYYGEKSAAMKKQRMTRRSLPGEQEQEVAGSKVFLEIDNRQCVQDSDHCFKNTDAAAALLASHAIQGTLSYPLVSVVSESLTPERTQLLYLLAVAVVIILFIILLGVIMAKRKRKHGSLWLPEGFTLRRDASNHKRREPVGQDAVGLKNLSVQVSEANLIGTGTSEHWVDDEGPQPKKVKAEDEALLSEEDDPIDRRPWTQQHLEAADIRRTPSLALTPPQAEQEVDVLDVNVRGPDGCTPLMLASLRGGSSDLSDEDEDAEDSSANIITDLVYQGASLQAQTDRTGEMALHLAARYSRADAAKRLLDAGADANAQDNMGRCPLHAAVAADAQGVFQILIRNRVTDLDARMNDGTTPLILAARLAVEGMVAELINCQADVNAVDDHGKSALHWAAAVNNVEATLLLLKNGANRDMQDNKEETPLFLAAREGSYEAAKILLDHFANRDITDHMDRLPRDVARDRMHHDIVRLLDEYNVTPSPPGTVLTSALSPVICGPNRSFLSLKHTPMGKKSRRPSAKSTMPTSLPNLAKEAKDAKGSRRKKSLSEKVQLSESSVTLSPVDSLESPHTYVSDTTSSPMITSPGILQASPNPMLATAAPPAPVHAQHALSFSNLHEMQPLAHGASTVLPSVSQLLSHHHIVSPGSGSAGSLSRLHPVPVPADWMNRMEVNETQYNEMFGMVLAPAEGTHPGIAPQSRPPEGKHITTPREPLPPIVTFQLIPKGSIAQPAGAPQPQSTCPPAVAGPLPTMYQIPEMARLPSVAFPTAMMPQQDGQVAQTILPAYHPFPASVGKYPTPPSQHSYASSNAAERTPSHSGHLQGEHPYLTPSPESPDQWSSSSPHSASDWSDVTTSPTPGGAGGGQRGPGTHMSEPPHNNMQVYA
SMILES,composite z-score [1],composite z-score [2],composite z-score [3],composite z-score [4],composite z-score [5],composite z-score [6],composite z-score [7],z-score [8],composite z-score [9],composite z-score [10],composite z-score [11],z-score [12],z-score [13],z-score [14],composite z-score [15],z-score [16],composite z-score [17],composite z-score [18],composite z-score [19],composite z-score [20]
[N-]=[N+]=NCc1ccccc1[C@H]1OC(c2ccc(OCCCO)cc2)=N[C@@]1(Cc1ccccc1N=[N+]=[N-])C(=O)O,0.377,1.08,0.0997,0.503,1.37,1.21,1.24,4.15 (inactive),0.632,0.0623,1.57,-0.467 (inactive),-4.46 (inactive),-1.66 (inactive),2.78,-0.0765 (inactive),0.359,0.145,1.06,0.0783
COc1c(C)cc(-c2nc(-c3ccccc3)c3c(c2C)CO[Si]3(C(C)C)C(C)C)cc1C,-0.24,0.428,-0.134,0.146,0.442,-0.0636,-0.104,0.232 (inactive),0.0724,-0.0994,0.114,0.687 (inactive),0.104 (inactive),-0.191 (inactive),0.254,-1.59 (inactive),0.074,0.323,0.566,-0.0068
CC(C)N1C(=O)[C@@]2(Cc3ccccc31)c1ccccc1C(=O)N(Cc1ccccc1)[C@H]2c1ccc(CO)cc1,-0.244,-0.164,-0.204,-0.125,-0.291,0.251,0.322,-0.0076 (inactive),-0.0754,-0.391,-0.0364,1.43 (inactive),0.555 (inactive),-0.204 (inactive),0.0342,0.365 (inactive),-0.578,0.209,-0.508,-0.424
O=C1NC(=O)C2C1C=CC(C(O)C1CCCCC1)N2Nc1ccccn1 (stereo not given),-0.236,0.0046,-0.0524,0.235,0.629,1.37,1.32,1.64 (inactive),0.265,-0.374,0.327,0.459 (inactive),0.633 (inactive),0.117 (inactive),2.43,-1.5 (inactive),0.0078,-0.401,0.492,-0.104
COCCOC(=O)N1C(=O)[C@@]2(c3cc(C#CC4=CCCCC4)ccc31)[C@H](C(=O)N1CCCCCCC1)[C@H]1C(=O)O[C@H](c3ccccc3)[C@H](c3ccccc3)N1[C@@H]2c1ccccc1OCCO,2.57,0.571,0.0328,0.271,1.08,1.11,1.18,0.927 (inactive),2.04,0.33,1.55,1.01 (inactive),-1.22 (inactive),1.98 (inactive),3.02,0.87 (inactive),1.15,1.5,1.06,0.417
CC(C)[Si](C#Cc1ccccc1)(O[C@H](c1ccccc1)c1cn(Cc2ccccc2)nn1)C(C)C,-0.527,0.884,-0.123,0.76,0.534,0.8,1.28,0.92 (inactive),0.0643,0.107,1.02,-1.94 (inactive),-19.9 (active),-2.28 (inactive),2.04,2.14 (inactive),-0.195,1.08,1.01,-0.133
[N-]=[N+]=NCc1ccccc1[C@H]1OC(c2ccc(OCCCO)cc2)=N[C@@]1(CCS(=O)(=O)c1ccccc1)C(=O)O,0.0191,0.401,-0.0087,0.135,1.21,1.01,0.19,6.44 (inactive),0.785,0.0881,0.0361,-0.791 (inactive),-0.155 (inactive),-0.814 (inactive),3.11,0.32 (inactive),0.021,-0.482,0.253,-0.067
CC(C)[Si]1(C(C)C)OCc2cc(-c3ccc(-c4ccc(Cl)c(Cl)c4)o3)nc(-c3ccc(Oc4ccccc4)cc3)c21,0.639,-1.11,-0.207,-0.738,-1.78,-0.762,-0.6,1.52 (inactive),-0.857,-0.306,-1.67,0.797 (inactive),-0.504 (inactive),2.3 (inactive),-1.07,-0.888 (inactive),0.0358,-1.78,-1.57,-0.447
CCOC(=O)C[C@H]1[C@H](OC(=O)c2ccc(-c3ccccc3)cc2)[C@@H](NC(=O)c2ccc(-c3ccccc3)cc2)c2cc(OCCCO)ccc2N1C(=O)c1ccccc1,-0.326,0.254,-0.0317,0.573,0.528,0.534,0.905,-0.281 (inactive),0.627,-0.213,1.26,0.495 (inactive),0.785 (inactive),1.3 (inactive),1.69,-0.783 (inactive),-0.275,0.253,1.07,-0.183
COc1ccc([Si](C)(C)[C@H]2[C@H](CCO)O[C@@]3(C(=O)N(Cc4ccccc4)c4ccc(NC(=O)[C@H](C)O)cc43)[C@@H]2C)cc1,-0.0382,0.394,-0.0653,1.12,0.855,0.638,1.18,-3.18 (inactive),0.239,0.126,1.44,2.75 (inactive),0.215 (inactive),5.82 (inactive),2.24,0.25 (inactive),0.0092,-0.227,0.149,0.148

# Source: PubChem BioAssay
